Rows were chosen to be rich in hits. Some 11% of all compounds tested hit in one or more screens of this group.
Pf growth 96h: Primary qHTS for delayed death inhibitors of the malarial parasite plastid, 96 hour incubation. P. falciparum luciferase reporter growth, 96 h. Potency, µM (series often up to 28.7 µM), for the others: at the top dose activity change, negative = inhibition, usual class: inhibitors. 320,000 compounds, 6.9% hits
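Cell-based qHTS: luciferase-tagged P. falciparum in erythrocytes (2% hematocrit, 0.05% parasitemia final) incubated with compounds for 96 hours, 37 C, 5% CO2; luciferase detection reagent then added and luminescence measured.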
HCV inh: qHTS Assay for Inhibitors of Hepatitis C Virus (HCV); Huh7.5.1 HCVcc-Cre infection, luciferase reporter, 44 h; Potency, µM (titrated, usually from 41.8 µM), without a hit: at the top dose activity change, negative = inhibition, hits mostly inhibitors; 340,000 compounds, 3.4% hits; AID 651820, 2012
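Antiviral activity was scored by luciferase reporter output from cells infected with HCVcc-Cre (~0.5 moi) in presence of compound, 44 h infection period, cells seeded 1,000/well 4 h prior.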
Pf growth 48h: Primary qHTS for delayed death inhibitors of the malarial parasite plastid, 48 hour incubation; P. falciparum luciferase growth in erythrocytes, 48 h; Potency, µM (highest dose often 28.7 µM), for the others: at the highest dose activity change, negative = inhibition, hits mostly inhibitors; 310,000 compounds, 5.9% hits; AID 504832, 2011
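Compounds are pin-transferred into medium, infected erythrocytes (2% hematocrit, 0.1% parasitemia final) are added, and plates sit one parasite generation at 37 C in 5% CO2. Detection reagent is then added and luminescence measured.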
AMA1-RON2 inh: qHTS for Inhibitors of AMA1-RON; Towards Development of Antimalarial Drug Lead: Primary Screen; Plasmodium falciparum AMA1 (3D7) - RON2 peptide interaction; AlphaScreen AMA1-biotinylated RON2 peptide binding; Potency, µM (doses to about 58.2 µM), for the others: at the top dose activity change, negative = inhibition, most hits filed as inhibitors; 360,000 compounds, 0.2% hits; AID 720542, 2013;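 further: 0% = vehicle wells and -100% = peptide control; nearly all actives have a fitted effect of over 45% in size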
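AMA1 (3D7) with his tag at 25 nM final met compounds first, then biotinylated RON2 peptide at 25 nM; detection used donor plus acceptor beads, 10 µg/mL apiece, read by AlphaScreen after 30 min at room temperature.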
Active calls of the source: *; [ ] = remark or other dose. The call rests on the fitted dose curve; in most records, active means well fitted curve in the direction sought with a large enough effect; inconclusive means small, poorly fitted or top-dose-only effect, or another doubt; inactive means no such curve, though single readings can be large; an effect the other way counts as inactive or inconclusive. Unless noted, on the % scale 0 is the no-effect control and ±100 the full control effect; potency means the concentration at half of the fitted maximal effect.

What do the screens show for `OCC[C@H]1C[C@H](O)[C@@H](O)[C@@]2(CCc3ccccc3O2)O1`?
Pf growth 96h: 105.0%; HCV inh: 27.1%; Pf growth 48h: 2.5%; AMA1-RON2 inh: 5.6%

How did COCc1cc(=O)[nH]c(N2CCN(c3ccccc3OC)CC2)n1 do in these assays?
Pf growth 96h: 8.28µM*; HCV inh: 11.9%; Pf growth 48h: 0.0%; AMA1-RON2 inh: -5.1%

What do the screens show for `CCc1cc2c(=O)c(-c3nc(C)cs3)coc2cc1OC(C)C(=O)NCCO` (stereo not given)?
Pf growth 96h: -28.3%; HCV inh: 3.4%; Pf growth 48h: 9.3%; AMA1-RON2 inh: -18.1%

Results for CN(C)S(=O)(=O)c1cccc(NC(=O)COC(=O)CNC(=O)c2ccccc2F)c1 ?
Pf growth 96h: 29.2%; HCV inh: 18.4%; Pf growth 48h: 14.2%; AMA1-RON2 inh: -4.7%

What do the screens show for `CCN/N=C(\Cc1nc2ccccc2[nH]1)c1ccccc1`?
Pf growth 96h: inconclusive; HCV inh: 4.1%; Pf growth 48h: 10.4µM*; AMA1-RON2 inh: 51.1%

Results for Cn1cc(C=O)c2cc(F)ccc21 ?
Pf growth 96h: 28.3%; HCV inh: 8.9%; Pf growth 48h: 9.3%; AMA1-RON2 inh: -1.4%

What do the screens show for `CC1CCc2c(N3CCC(O)CC3)c(F)cc3c(=O)c(C(=O)O)cn1c23` (stereo not given)?
Pf growth 96h: 6.01µM*; HCV inh: 9.3%; Pf growth 48h: 14.7µM*; AMA1-RON2 inh: 36.2%

Results for COc1ccc(/C=C/C(=O)Nc2cccc(S(=O)(=O)N3CCOCC3)c2)cc1OC ?
Pf growth 96h: inconclusive; HCV inh: inconclusive; Pf growth 48h: -12.0%; AMA1-RON2 inh: 20.9%

What do the screens show for `COc1c(C=O)cc2c3c1CCCN3CCC2`?
Pf growth 96h: inconclusive; HCV inh: -1.8%; Pf growth 48h: -3.3%; AMA1-RON2 inh: -3.2%

How did CCCNC(=O)CCc1c(C)nc2nc(C)nn2c1C do in these assays?
Pf growth 96h: inconclusive; HCV inh: 10.4%; Pf growth 48h: -9.7%; AMA1-RON2 inh: 2.1%

Results for CCN1CCN(C(=O)CCc2nnc3ccc(N4CCN(c5cccc(OC)c5)CC4)nn23)CC1 ?
Pf growth 96h: inconclusive; HCV inh: -0.5%; Pf growth 48h: -15.7%; AMA1-RON2 inh: -3.9%

Results for COc1ccc(CCNc2nc(-c3ccc(O)cc3)cs2)cc1OC ?
Pf growth 96h: 10.4µM*; HCV inh: inconclusive; Pf growth 48h: inconclusive; AMA1-RON2 inh: -1.7%

What do the screens show for `Cc1cc(CN(C)C(=O)c2ccc(OC3CCN(CCc4ccccc4)CC3)cc2)on1`?
Pf growth 96h: inconclusive; HCV inh: -6.1%; Pf growth 48h: inconclusive; AMA1-RON2 inh: -5.3%

Results for Cc1c(C(=O)NCc2ccc3c(c2)OCO3)oc2ccc(S(=O)(=O)N3CCCCC3)cc12 ?
Pf growth 96h: inconclusive; HCV inh: inconclusive; Pf growth 48h: 10.4µM*; AMA1-RON2 inh: 3.1%

How did COc1cccc(OCCn2cc(C(=O)c3ccco3)c3ccccc32)c1 do in these assays?
Pf growth 96h: -0.2%; HCV inh: 20µM*; Pf growth 48h: 1.85µM*; AMA1-RON2 inh: -2.8%

Results for CCOC(=O)C(=O)c1c(C)cc2ccccn12 ?
Pf growth 96h: -30.4%[5.75 µM]; HCV inh: -17.7%; Pf growth 48h: 63.9%; AMA1-RON2 inh: -6.9%

What do the screens show for `CC(NC(=O)c1ccc2nc(Cc3cccc(Cl)c3)oc2c1)c1ccncn1` (stereo not given)?
AMA1-RON2 inh: 2.0%

How did CC(C)(C)[C@@H]1CCC(=O)N(CC[C@H](N=[N+]=[N-])c2ccccc2)CC1 do in these assays?
Pf growth 96h: inconclusive; HCV inh: inconclusive; Pf growth 48h: inconclusive; AMA1-RON2 inh: -5.1%

What do the screens show for `NC(=O)C(C(=O)/C=C/c1ccc(Cl)cc1)=C1SCCS1`?
Pf growth 96h: 8.28µM*; HCV inh: inconclusive; Pf growth 48h: inconclusive; AMA1-RON2 inh: 2.4%

What do the screens show for `CCOc1ccc(OCC)c(NC(=O)CN(c2ccc(OC)cc2)S(=O)(=O)c2c(C)noc2C)c1`?
Pf growth 96h: inconclusive; HCV inh: inconclusive; Pf growth 48h: 13.1µM*; AMA1-RON2 inh: -11.2%

What do the screens show for `CC(C)NC(=O)CCS(=O)(=O)c1cccc2nonc12`?
HCV inh: -2.1%; AMA1-RON2 inh: 0.0%

What do the screens show for `Cc1cccc(N(C(=O)Cn2nnc(-c3ccccc3F)n2)C(C(=O)NC(C)(C)C)c2ccncc2)c1` (stereo not given)?
Pf growth 96h: 9.6%; HCV inh: -5.0%; Pf growth 48h: 17.5%; AMA1-RON2 inh: 2.5%

What do the screens show for `CC(C)(CC(=O)O)CC(=O)N1CCN(c2nc3ccc(Cl)cc3s2)CC1`?
Pf growth 96h: 4.5%; HCV inh: 9.0%; Pf growth 48h: 12.2%; AMA1-RON2 inh: 10.3%

What do the screens show for `CNc1nc(SCc2ccccc2Cl)nc2c1CCCC2`?
Pf growth 96h: 14.7µM*; HCV inh: 7.08µM*; Pf growth 48h: 13.1µM*; AMA1-RON2 inh: 51.4%

How did Cc1nc2cc(-c3ccc(Cl)cc3)nn2c(C)c1CCC(=O)NC(C)c1ccc2c(c1)OCCO2 (stereo not given) do in these assays?
Pf growth 96h: inconclusive; HCV inh: inconclusive; Pf growth 48h: inconclusive; AMA1-RON2 inh: -8.7%

Results for CCN(CC)S(=O)(=O)c1ccc(C(=O)N2CCN(C(=O)c3ccco3)CC2)cc1 ?
Pf growth 96h: -15.4%; HCV inh: 4.9%; Pf growth 48h: -16.5%; AMA1-RON2 inh: -6.9%

What do the screens show for `CCCCNC(=O)C1CCN(Cc2ccc(OCc3ccccc3)c(OC)c2)CC1`?
Pf growth 96h: -19.9%; HCV inh: inconclusive; Pf growth 48h: 72.4%; AMA1-RON2 inh: 4.4%

What do the screens show for `C=CCNc1nc(N2CCOCC2)nc(N2CCOCC2)n1`?
Pf growth 96h: 13.1µM*; HCV inh: -23.8%; Pf growth 48h: -13.7%; AMA1-RON2 inh: -2.8%

Results for CCOc1cc(CN2CCN(S(=O)(=O)Cc3ccccc3)CC2)ccc1OC ?
Pf growth 96h: 5.9%; HCV inh: inconclusive; Pf growth 48h: -16.9%; AMA1-RON2 inh: -8.1%

How did COc1ccccc1OCC(=O)Nc1ccc(S(=O)(=O)Nc2onc(C)c2C)cc1 do in these assays?
Pf growth 96h: 23.8%; HCV inh: 6.3%; Pf growth 48h: 2.2%; AMA1-RON2 inh: -3.8%

Results for Cc1nc(N2CCCCC2)c2c(-c3cccs3)csc2n1 ?
Pf growth 96h: inconclusive; HCV inh: 5.8%; Pf growth 48h: 0.6%; AMA1-RON2 inh: inconclusive
